Consider ten molecules from PubChem BioAssay AID1508601 (ICCB-Longwood Screening Facility, Harvard Medical School, 2020).

A short description of test [1]: p53 stabilisation in HPV-positive human cells, imaging, p53-positive nuclei imaging, 24 h, 48 h (AID 1508601). To be noted: 24/48 h.
For test [2], the target named is Cellular tumor antigen p53 (Homo sapiens) (UniProt P04637). The test is described as above. To be noted: 24/48 h, stronger effect = higher value.
Where [3] appears, read: measured here: cell number at 24 h, concentration not given here.
The mark [4] stands for this setting: measured here: cell number at 48 h, concentration not given here.
[5] abbreviates: measured here: p53 positive nuclei at 24 h, concentration not given here.
Where [6] appears, read: measured here: cell number at 24 h, Library stock concentration: 3.33 mM.
Setting [7] is: measured here: cell number at 48 h, Library stock concentration: 3.33 mM.
Setting [8] is: Library stock concentration: 3.33 mM.
Where [9] appears, read: measured here: p53 positive nuclei at 24 h, Library stock concentration: 3.33 mM.
The mark [10] stands for this setting: measured here: cell number at 24 h, Library stock concentration: 80 uM.
The mark [11] stands for this setting: measured here: cell number at 24 h, Library stock concentration: 400 uM.
Where [12] appears, read: measured here: cell number at 24 h, Library stock concentration: 2 mM.
The mark [13] stands for this setting: measured here: cell number at 24 h, Library stock concentration: 10 mM.
Where [14] appears, read: measured here: cell number at 48 h, Library stock concentration: 80 uM.
Setting [15] is: measured here: cell number at 48 h, Library stock concentration: 400 uM.
Where [16] appears, read: measured here: cell number at 48 h, Library stock concentration: 2 mM.
[17] abbreviates: measured here: cell number at 48 h, Library stock concentration: 10 mM.
Where [18] appears, read: Library stock concentration: 80 uM.
Where [19] appears, read: Library stock concentration: 400 uM.
[20] abbreviates: Library stock concentration: 2 mM.
[21] abbreviates: Library stock concentration: 10 mM.
Where [22] appears, read: measured here: p53 positive nuclei at 24 h, Library stock concentration: 80 uM.
[23] abbreviates: measured here: p53 positive nuclei at 24 h, Library stock concentration: 400 uM.
[24] abbreviates: measured here: p53 positive nuclei at 24 h, Library stock concentration: 2 mM.
Setting [25] is: measured here: p53 positive nuclei at 24 h, Library stock concentration: 10 mM.

Values joined by “and” are separate entries in the source; they are usually repeats but may differ in a detail not shown here. Equal values may be shown once. Among all 5,700 compounds or so, about 85 (1%) were called active. No stated cut-off is given here; in the data, active means p53-positive nuclei above about 36% (passing the limit was not always enough); inactive means the rest. The list comes from a sample in which actives are over-represented; it also holds similar structures and randomly drawn compounds.

Chain of Cellular tumor antigen p53 (Homo sapiens) (P04637 whole entry, looked up): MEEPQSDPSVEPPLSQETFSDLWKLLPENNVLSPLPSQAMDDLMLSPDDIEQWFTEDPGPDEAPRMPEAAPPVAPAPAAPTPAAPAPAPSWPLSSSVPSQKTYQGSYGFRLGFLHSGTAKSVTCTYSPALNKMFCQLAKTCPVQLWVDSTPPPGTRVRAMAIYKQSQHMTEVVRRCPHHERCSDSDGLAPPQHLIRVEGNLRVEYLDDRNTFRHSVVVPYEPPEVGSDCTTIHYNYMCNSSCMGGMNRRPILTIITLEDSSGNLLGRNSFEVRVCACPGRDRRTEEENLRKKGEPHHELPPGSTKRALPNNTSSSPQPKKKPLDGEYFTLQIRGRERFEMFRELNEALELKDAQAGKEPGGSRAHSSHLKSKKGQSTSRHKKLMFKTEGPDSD

For `O=C1CN(c2ncnc3sccc23)CCN1Cc1ccc(F)cc1`, the nuclei count, normalised amounted to 108% in test [1] (setting [3]) and 111% in test [1] (setting [4]). Besides, the p53-positive nuclei, normalised is -0.087% (inactive) in test [2] (concentration not given here) and -0.23% in test [2] (setting [5]).
Consider `CC=CCC(C)C(O)C1C(=O)NC(CC)C(=O)N(C)CC(=O)N(C)C(CC(C)C)C(=O)NC(C(C)C)C(=O)N(C)C(CC(C)C)C(=O)NC(C)C(=O)NC(C)C(=O)N(C)C(CC(C)C)C(=O)N(C)C(CC(C)C)C(=O)N(C)C(C(C)C)C(=O)N1C` (configuration not stated), for which the nuclei count, normalised is 114% and 120% in test [1] (setting [6]); 120% and 121% in test [1] (setting [7]). Also, the p53-positive nuclei, normalised in test [2] (setting [8]) was -0.306% (inactive) and -0.666% (inactive); in test [2] (setting [9]), -0.452% and -0.338%.
In the case of `Cc1ncc(-c2ccnc(Nc3ccc(S(C)(=O)=O)cc3)n2)n1C(C)C`, the nuclei count, normalised in test [1] (setting [10]) is 104% and 73.6%; in test [1] (setting [11]) it was 100% and 83.3%; in test [1] (setting [12]), 54.9% and 60.1%; in test [1] (setting [6]), 46.1%; in test [1] (setting [13]), 36.9% and 37.6%; in test [1] (setting [14]), 105% and 49.6%. In addition, the nuclei count, normalised in test [1] (setting [15]) was 89.2% and 61.2%; in test [1] (setting [16]) it was 24.1% and 33.6%; in test [1] (setting [7]) it was 23%; in test [1] (setting [17]), 21.8% and 24.6%. For the same molecule, the p53-positive nuclei, normalised in test [2] (setting [18]) was 0.106% (inactive) and 10.7% (inactive); in test [2] (setting [19]), 0.447% (inactive) and 4.11% (inactive); in test [2] (setting [20]), 57.6% (inactive) and 42.9% (inactive); in test [2] (setting [8]) it was 60.3% (active); in test [2] (setting [21]), 50.8% (inactive) and 49.9% (inactive); in test [2] (setting [22]), 0.00746% and 0.944%. The p53-positive nuclei, normalised in test [2] (setting [23]) is 0.0769% and 0.14%; in test [2] (setting [24]), 34.6% and 11.8%; in test [2] (setting [9]), 32.5%; in test [2] (setting [25]), 15.1% and 13.6%.
As for `Cc1nn(C)c(C)c1-c1ccnc(NCC(C)Oc2cccnc2)n1` (configuration not stated), the nuclei count, normalised is 103% in test [1] (setting [3]) and 101% in test [1] (setting [4]). In addition, the p53-positive nuclei, normalised in test [2] (concentration not given here) is -0.151% (inactive); in test [2] (setting [5]), -0.079%.
Taken in the same sequence, the figures for `COc1cc(-c2cccc(C)c2C)nc(N)n1` were 87.1%, 74.8%, 0.587% (inactive) and 0.226%.
Take `CN(CC1COc2ccccc2O1)C(=O)Nc1nncs1` (configuration not stated): the nuclei count, normalised is 103% in test [1] (setting [3]) and 104% in test [1] (setting [4]). In addition, the p53-positive nuclei, normalised in test [2] (concentration not given here) is -0.215% (inactive); in test [2] (setting [5]), -0.0697%.
For the molecule `O=C1NCCSc2c1sc1ccc(O)cc21`, the nuclei count, normalised came to 111% in test [1] (measured here: cell number at 24 h, Library stock concentration: 46 uM); 108% in test [1] (measured here: cell number at 24 h, Library stock concentration: 278 uM); 101% in test [1] (measured here: cell number at 24 h, Library stock concentration: 1.67 mM); 56.1% in test [1] (setting [13]); 110% in test [1] (measured here: cell number at 48 h, Library stock concentration: 46 uM); 113% in test [1] (measured here: cell number at 48 h, Library stock concentration: 278 uM). For the same molecule, the nuclei count, normalised was 113% in test [1] (measured here: cell number at 48 h, Library stock concentration: 1.67 mM) and 36.9% in test [1] (setting [17]). Further, the p53-positive nuclei, normalised in test [2] (Library stock concentration: 46 uM) was -0.0208% (inactive); in test [2] (Library stock concentration: 278 uM), -0.288% (inactive); in test [2] (Library stock concentration: 1.67 mM) it was 0.37% (inactive); in test [2] (setting [21]) it was 60.9% (active); in test [2] (measured here: p53 positive nuclei at 24 h, Library stock concentration: 46 uM), 0.0309%; in test [2] (measured here: p53 positive nuclei at 24 h, Library stock concentration: 278 uM), -0.0893%. For the same molecule, the p53-positive nuclei, normalised was found to be 0.2% in test [2] (measured here: p53 positive nuclei at 24 h, Library stock concentration: 1.67 mM) and 4.05% in test [2] (setting [25]).
`O=C1NCCCc2c1oc1ccc(O)cc21`: the nuclei count, normalised in test [1] (setting [10]) came out at 99.3%; in test [1] (setting [11]) it was 92.2%; in test [1] (setting [12]), 96.6%; in test [1] (setting [13]), 89.4%; in test [1] (setting [14]) it was 104%; in test [1] (setting [15]) it was 99.1%. Also, the nuclei count, normalised in test [1] (setting [16]) worked out at 99.6%; in test [1] (setting [17]) it was 98.7%. Further, the p53-positive nuclei, normalised is -0.0796% (inactive) in test [2] (setting [18]); -0.0299% (inactive) in test [2] (setting [19]); 0.259% (inactive) in test [2] (setting [20]); 0.273% (inactive) in test [2] (setting [21]); -0.0621% in test [2] (setting [22]); -0.105% in test [2] (setting [23]). In addition, the p53-positive nuclei, normalised in test [2] (setting [24]) was determined as 0.32%; in test [2] (setting [25]), 0.126%.
In the case of `CCCCCCCCCCCCCCCCOC[C@H](CO)OC(C)=O`, the results for the nuclei count, normalised in test [1] (setting [3]) and in test [1] (setting [4]) were 97.1% and 102%, respectively. Besides, the results for the p53-positive nuclei, normalised in test [2] (concentration not given here) and in test [2] (setting [5]) were -0.0599% (inactive) and 0.0467%, respectively.
Regarding `COc1ccc2nc3ccc(OC)cc3c(SCCCN)c2c1`, the nuclei count, normalised in test [1] (setting [10]) stood at 111%; in test [1] (setting [11]), 114%; in test [1] (setting [12]), 103%; in test [1] (setting [13]), 81.6%; in test [1] (setting [14]), 119%; in test [1] (setting [15]) it was 115%. The nuclei count, normalised in test [1] (setting [16]) was 109%; in test [1] (setting [17]), 90.5%. Moreover, the p53-positive nuclei, normalised in test [2] (setting [18]) was -0.0602% (inactive); in test [2] (setting [19]), -0.0191% (inactive); in test [2] (setting [20]), -0.0521% (inactive); in test [2] (setting [21]), 0.61% (inactive); in test [2] (setting [22]), -0.00591%; in test [2] (setting [23]) it was -0.136%. Besides, the p53-positive nuclei, normalised in test [2] (setting [24]) amounted to 0.00172%; in test [2] (setting [25]) it was 0.819%.
